Here are results for 39 compounds from the supplement of paper PMC12494721.

Structures are written as SMILES. Structures can show the parent of a compound that is named as a salt.

The subject of one assay is Escherichia coli IAI1. Description: fold change of Putrescine concentration vs plate DMSO controls (fold change (ratio)); higher = more amine produced, active = hit call of the paper (significant change in both replicates, either direction). Conditions: incubation time: 27 h, anaerobic, 37 °C. The method in brief: (§1)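 Amine values are fold changes relative to DMSO-only wells on the same plate. They derive from 27 h, 37 °C anaerobic mGAM cultures of four gut bacterial strains in 80 µL wells, dosed at 20 µM final, or 50 µM final for sweeteners. Extraction of the whole culture, LC–triple-quadrupole MS in dynamic MRM mode, external calibration curves and within-batch drift correction were used, with 2 biological replicates averaged.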
`COc1cc(C(=O)N2CCOCC2)cc(OC)c1OC` [Trimetozine] (20 µM): the “fold change of Putrescine concentration” value was 1.12 (inactive).
The same measure, in the same setting: the result for `CC(C)NC[C@@H](O)COc1ccc(CC(N)=O)cc1` [(R,+) Atenolol] (20 µM) reads 1.19 (inactive); that for `O=C(O)Cc1sc(-c2ccccc2)nc1-c1ccc(Cl)cc1` [Fentiazac] (20 µM), 1.04 (inactive).
The same measure, in the same setting: the result for `Nc1nc(CC(=O)Nc2ccc(CCNC[C@H](O)c3ccccc3)cc2)cs1` [Mirabegron] (20 µM) reads 0.977 (inactive).
Still for that read-out and setting: then `NS(=O)(=O)c1cc2c(cc1Cl)NC(CC1CCCC1)NS2(=O)=O` (configuration not stated) [Cyclopenthiazide] (20 µM), with 1.07 (inactive); and `Cc1cc(/C=C/c2ccc3cc(N(C)C)ccc3[n+]2C)c(C)n1-c1ccccc1` [Pyrvinium pamoate] (20 µM), with 1.22 (inactive); and `CN1CCC(=C2c3ccccc3C=Cc3ccccc32)CC1` [Cyproheptadine hydrochloride] (20 µM), with 0.969 (inactive).
Take `Cc1ccccc1OCC(O)CO` (configuration not stated) [Mephenesin] (20 µM): the “fold change of Putrescine concentration” value was 1.13 (inactive).

The test system of another assay is Klebsiella aerogenes DSM 30053. The assay is described as above. The following applies: incubation time: 27 h, anaerobic, 37 °C. The method in brief: as §1
In the case of `O=C(O)c1cc(-c2ccc(F)cc2F)ccc1O` [Diflunisal] (20 µM), the “fold change of Putrescine concentration” value was 0.988 (inactive).
The same measure, in the same setting: then `Fc1ccc([C@@H]2CCNC[C@H]2COc2ccc3c(c2)OCO3)cc1` [Paroxetine hydrochloride] (20 µM), with 0.991 (inactive); and `CCN(CC)CCOC(=O)C1(C2CCCCC2)CCCCC1` [Dicyclomine hydrochloride] (20 µM), with 1.01 (inactive).
The same measure, in the same setting: the result for `CN1[C@@H]2CC[C@H]1C[C@@H](OC(=O)c1c[nH]c3ccccc13)C2` [Tropisetron hydrochloride] (20 µM) reads 0.952 (inactive); that for `NC(=O)N1c2ccccc2CC(=O)c2ccccc21` [Oxcarbazepine] (20 µM), 1.01 (inactive).
Same read-out and setting: then `N=C(NCCCCCCNC(=N)NC(=N)Nc1ccc(Cl)cc1)NC(=N)Nc1ccc(Cl)cc1` [Chlorhexidine] (20 µM), with 0.783 (inactive); and `CC(=O)Nc1ccccc1` [Acetanilide] (20 µM), with 1.02 (inactive).
For the compound `Nc1nc(N)nc(-c2cc(Cl)ccc2Cl)n1` [Irsogladine maleate] (20 µM), the “fold change of Putrescine concentration” value was 0.998 (inactive).
As to `Cc1ccsc1C(=CCCN1CCC[C@@H](C(=O)O)C1)c1sccc1C` [Tiagabine hydrochloride] (20 µM), the “fold change of Putrescine concentration” value was 1.02 (inactive).
On the same count and under the same terms, the result for `CC(C)NCC(O)c1ccc(O)c(O)c1` (single isomer, unassigned; (-)) [(-) Isoproterenol hydrochloride] (20 µM) reads 0.996 (inactive); that for `CN(C)CCN(Cc1ccccc1)c1ccccn1` [Tripelennamine hydrochloride] (20 µM), 1.01 (inactive).
As to `C[C@H](NCc1ccc(OCc2cccc(F)c2)cc1)C(N)=O` [Safinamide] (20 µM), the “fold change of Putrescine concentration” value is 1 (inactive).
On to `Cc1cc(NS(=O)(=O)c2ccc(N)cc2)nc(C)n1` [Sulfisomidine] (20 µM), for which the “fold change of Putrescine concentration” value is 0.987 (inactive).
Regarding `O=C(O)Cc1ccccc1Nc1c(Cl)cccc1Cl` [Diclofenac sodium] (20 µM), the “fold change of Putrescine concentration” value was 1 (inactive).
The same measure, in the same setting: the result for `CN1CCCN=C1/C=C/c1cccs1` [Pyrantel tartrate] (20 µM) reads 1 (inactive); that for `CN(C(=O)C(Cl)Cl)c1ccc(OC(=O)c2ccco2)cc1` [Diloxanide furoate] (20 µM), 1 (inactive); that for `O=C(Oc1ccccc1)c1ccccc1O` [Phenyl salicylate] (20 µM), 0.942 (inactive).
The same measure, in the same setting: then `CCCCC(C)(O)C/C=C/[C@H]1[C@H](O)CC(=O)[C@@H]1CCCCCCC(=O)OC` (mixture of isomers) [Misoprostol] (20 µM), with 1.02 (inactive); and `Cc1cc(C(C)(C)C)c(O)c(C)c1CC1=NCCN1` [Oxymetazoline hydrochloride] (20 µM), with 0.958 (inactive).
The same measure, in the same setting: then `CCN(CC)CCc1nc(-c2ccccc2)no1` [Oxolamine citrate salt] (20 µM), with 1.01 (inactive).
With `COc1ccc2c(c1)c(CC(=O)OCC(=O)O)c(C)n2C(=O)c1ccc(Cl)cc1` [Acemetacin] (20 µM), the “fold change of Putrescine concentration” value is 1.01 (inactive).
For `Cn1cnc([N+](=O)[O-])c1Sc1ncnc2[nH]cnc12` [Azathioprine] (20 µM), the “fold change of Putrescine concentration” value was 0.99 (inactive).
The same measure, in the same setting: the result for `CCOC(=O)c1ccc(N)cc1` [Benzocaine] (20 µM) reads 0.969 (inactive); that for `COC1=C(OC)C(=O)C(CCCCCCCCCCO)=C(C)C1=O` [Idebenone] (20 µM), 1.01 (inactive).
On the same count and under the same terms, then `CC(=O)NCCCS(=O)(=O)O` [Acamprosate calcium] (20 µM), with 1.02 (inactive); and `CC(C)NCC(O)COc1cccc2[nH]c3ccccc3c12` (configuration not stated) [Carazolol] (20 µM), with 0.966 (inactive); and `CC(C(=O)O)c1ccc(N2Cc3ccccc3C2=O)cc1` (configuration not stated) [Indoprofen] (20 µM), with 0.993 (inactive).
Same read-out and setting: then `CC1(C)S[C@@H]2[C@H](NC(=O)[C@H](N)c3ccccc3)C(=O)N2[C@H]1C(=O)O` [Ampicillin trihydrate] (20 µM), with 1.03 (inactive); and `CCN1CCCC1CNC(=O)c1cc(S(=O)(=O)CC)c(N)cc1OC` (configuration not stated) [Amisulpride] (20 µM), with 0.999 (inactive); and `COC(=O)Nc1nc2cc(C(=O)c3ccc(F)cc3)ccc2[nH]1` [Flubendazol] (20 µM), with 1.02 (inactive).
Turning to `CCOc1nc2cccc(C(=O)OCc3oc(=O)oc3C)c2n1Cc1ccc(-c2ccccc2-c2noc(=O)[nH]2)cc1` [Azilsartan medoxomil] (20 µM), the “fold change of Putrescine concentration” value was 1.01 (inactive).
`COc1cc(C(=O)N2CCOCC2)cc(OC)c1OC` [Trimetozine] (20 µM): the “fold change of Putrescine concentration” value was 0.998 (inactive).
On the same count and under the same terms, the result for `CC(C)NC[C@@H](O)COc1ccc(CC(N)=O)cc1` [(R,+) Atenolol] (20 µM) reads 1.02 (inactive); that for `O=C(O)Cc1sc(-c2ccccc2)nc1-c1ccc(Cl)cc1` [Fentiazac] (20 µM), 0.971 (inactive); that for `Nc1nc(CC(=O)Nc2ccc(CCNC[C@H](O)c3ccccc3)cc2)cs1` [Mirabegron] (20 µM), 1.01 (inactive).
On the same count and under the same terms, then `NS(=O)(=O)c1cc2c(cc1Cl)NC(CC1CCCC1)NS2(=O)=O` (configuration not stated) [Cyclopenthiazide] (20 µM), with 1.01 (inactive); and `Cc1cc(/C=C/c2ccc3cc(N(C)C)ccc3[n+]2C)c(C)n1-c1ccccc1` [Pyrvinium pamoate] (20 µM), with 1.01 (inactive); and `CN1CCC(=C2c3ccccc3C=Cc3ccccc32)CC1` [Cyproheptadine hydrochloride] (20 µM), with 0.996 (inactive).
Still for that read-out and setting: then `Cc1ccccc1OCC(O)CO` (configuration not stated) [Mephenesin] (20 µM), with 1 (inactive).
